Rows were chosen to be rich in hits. Some 4.1% of all compounds tested hit in one or more screens of this group.
hcDAF-12 act = H. contortus DAF-12 activation, primary screen; activation, % at 6.8 µM; AID 652067; HEK293 hcDAF-12 lit1-tk-luc reporter, luminescence; 0% DMSO, 100% Δ7-dafachronic acid; hit rate 1.4% among 370,000;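 active means activation above the mean of all tested compounds plus 3 SD, cut at about 5.5% in these data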
DAX1 inh-1 = blocks DAX1 repression of SF-1 activated StAR promoter | HEK293T StAR-luciferase reporter, SF-1/DAX-1 repression relief | inhibition, % at 6.8 µM | hit rate 1.1% among 370,000;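 active means inhibition above the mean over all tested compounds plus 3 SD, cut at about 3.6% in these data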;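 further: higher inhibition means more luminescence from relief of DAX-1 repression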
hgDAF12 agonist = activates the H. glycines DAF-12 receptor ligand-binding domain. activation, % at 6.8 µM. HEK293 GAL4-hgDAF12 UAS-luciferase reporter, agonist luminescence; normalized to butyrate control. hit rate 1.8% among 370,000;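 active means activation above a cutoff set at the mean of all screened compounds plus 3 SD, cut at about 10% in these data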
DAX1 inh-2 = inhibits human nuclear receptor DAX1; inhibition, % at 6.75 µM; AID 504766; P51843; HEK293 Gal4-DAX1 luciferase reporter, luminescence; hit rate 0.99% among 340,000;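 active means inhibition above the mean over all tested compounds plus 3 SD, cut at about 4.2% in these data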;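 further: inhibition shows as a rise in luminescence from relieved DAX1 repression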
ssDAF-12 act = activators of S. stercoralis DAF-12 nuclear receptor. activation, % at 6.8 µM. hit rate 1% among 370,000. HEK293 ssDAF-12/GRIP1 lit1-tk-luc reporter, luminescence; % of 3 µM dafachronic acid response;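 active means activation above the mean over all tested compounds plus 3 SD, cut at about 0.9% in these data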
LXR ag = activates human LXR-beta, counter-screen for hcDAF-12 agonists; shares compounds with hcDAF-12 act; HEK293 Gal4-LXR tk-luc reporter, luminescence, 24 h; normalized: DMSO 0%, positive control 100%; activation, % at 6.8 µM; 3,400 tested, under 10 active;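 active means mean percent activation of the reporter above a cutoff set as the average over tested compounds plus their standard deviation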
Target sequence (P55055 whole entry, looked up, the tested form may be a part): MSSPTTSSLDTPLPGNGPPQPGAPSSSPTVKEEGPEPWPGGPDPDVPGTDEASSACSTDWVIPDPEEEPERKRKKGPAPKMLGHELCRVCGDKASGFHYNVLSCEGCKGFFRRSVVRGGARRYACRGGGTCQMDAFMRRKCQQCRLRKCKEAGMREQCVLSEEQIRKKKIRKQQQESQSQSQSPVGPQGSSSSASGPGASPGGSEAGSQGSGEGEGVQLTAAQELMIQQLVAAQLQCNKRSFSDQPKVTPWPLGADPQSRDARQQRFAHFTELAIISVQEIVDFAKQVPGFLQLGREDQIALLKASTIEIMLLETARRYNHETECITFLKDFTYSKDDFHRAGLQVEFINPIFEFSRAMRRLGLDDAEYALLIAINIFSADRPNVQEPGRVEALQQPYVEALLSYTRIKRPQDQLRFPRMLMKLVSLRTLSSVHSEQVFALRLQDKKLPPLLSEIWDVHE
hcDAF12 ag = hcDAF-12 agonism, confirmation assay; HEK293 hcDAF-12 lit1-tk-luc reporter, luminescence; % of Δ7-dafachronic acid response; hit rate 61% among 3,400; activation, % at 6.8 µM; shares compounds with hcDAF-12 act; AID 743032;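 active means mean activation across triplicate tests above the threshold derived from the earlier primary screen, cut at about 5.5% in these data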
Large screens that a line does not name were inactive (follow-up assays come after a bar, where shown).

CN(C)c1ccc(/C=N/Nc2nncc3ccccc23)cc1	hcDAF-12 act 8.0, hgDAF12 agonist 14, ssDAF-12 act 1.4 | LXR ag inactive | hcDAF12 ag 11
COCCn1c(C)cc(C2=NNC(=Nc3ccccc3F)SC2)c1C	none
COc1ccc(S(=O)(=O)N2CCC(c3nc4ccccc4o3)CC2)c(OC)c1	none (no result: DAX1 inh-2)
Cc1ccc(N=Nc2[nH]c3ccccc3c2O)cc1	hcDAF-12 act 9.5, hgDAF12 agonist 13 | LXR ag inactive | hcDAF12 ag 12
O=C1C[C@H](c2ccc3ccccc3c2)N=C2N1/C(=C\c1ccccc1)[C@@H](c1ccccc1C(F)(F)F)N2Cc1ccc2c(c1)OCO2	none (no result: DAX1 inh-1, DAX1 inh-2)
CCOC(=O)c1cccc(NC(=O)CN(C)S(=O)(=O)c2ccc(Cl)s2)c1	none (no result: DAX1 inh-2)
Cc1cccc(Cn2cc(COC(=O)N3CCCC3)nn2)c1	none (no result: DAX1 inh-2)
C=CCNc1nnc(Cl)c2ccccc12	none (no result: hcDAF-12 act, DAX1 inh-1, hgDAF12 agonist, ssDAF-12 act)
O=C1c2ccccc2CC1Sc1nnc(-c2ccccn2)o1 (stereo not drawn)	hcDAF-12 act 6.7 | LXR ag inactive | hcDAF12 ag inactive
O=C(CC(Nc1cccc(Cl)c1Cl)C(=O)OCC(=O)c1cccs1)c1ccccc1 (stereo not drawn)	hcDAF-12 act 7.4 | LXR ag inactive | hcDAF12 ag inactive
Cc1cccc(Cn2cc(CN3CC(N(C)CCCOC(=O)c4cc(C)cc(C)c4)CS3(=O)=O)nn2)c1 (stereo not drawn)	none (no result: DAX1 inh-2)
CCn1c(/C=C/c2c(C)[nH]c3ccccc23)nc2ccccc2c1=O	hcDAF-12 act 10, ssDAF-12 act 0.9 | LXR ag inactive | hcDAF12 ag inactive
CC(NCC(=O)NCCc1ccc(S(N)(=O)=O)cc1)c1ccc(F)cc1 (stereo not drawn)	none
O=C(Nc1ccccc1OC(F)F)c1ccccc1	none
c1cncc(Nc2nc(-c3cccs3)cs2)c1	none (no result: hcDAF-12 act, DAX1 inh-1, hgDAF12 agonist, ssDAF-12 act)
CC1CCCCC12NC(=O)N(CC(=O)NCc1ccccc1)C2=O (stereo not drawn)	none
c1ccc2c(c1)Nc1nccnc1S2	hcDAF-12 act 7.7 | LXR ag inactive | hcDAF12 ag 7.5
CC1=C(C(=O)N2CCOCC2)CC(CC(=O)NC2CCCC2)C(=O)N1Cc1ccccc1 (stereo not drawn)	none
Cc1ccc(Nc2nc(N)nc(CSC(=S)N3CCOCC3)n2)cc1	none
CCCSc1nnc(-c2ccccc2N)c(=O)[nH]1	hcDAF-12 act 7.1 | LXR ag inactive | hcDAF12 ag 7.2
O=c1cc(/C=C/c2ccccc2)oc2ccccc12	hcDAF-12 act 6.9, DAX1 inh-1 3.7, hgDAF12 agonist 12, ssDAF-12 act 1.6 | LXR ag inactive | hcDAF12 ag 9.4
COC(=O)C(NC=O)C(O)(Cc1ccccc1)C(F)(F)F (stereo not drawn)	hcDAF-12 act 9.7 | LXR ag inactive | hcDAF12 ag inactive
OCCC1CN(Cc2ccccc2O)CCN1CCCc1ccccc1 (stereo not drawn)	hcDAF-12 act 7.8 | LXR ag inactive | hcDAF12 ag inactive
CCOc1ccc(NC(=O)C(C)Oc2ccccc2C(=O)Nc2ccc(C)c(Cl)c2)cc1 (stereo not drawn)	hcDAF-12 act 7.0 | LXR ag inactive | hcDAF12 ag 7.4
COc1ccccc1NC(=O)COc1ccc(Br)cc1CNCCCN1CCOCC1	none
COc1ccc(CNCC#Cc2ccccc2)cc1	none (no result: DAX1 inh-2)
Cc1ccc(/C=N/Nc2nnc(Cl)c3ccccc23)cc1	hcDAF-12 act 11, ssDAF-12 act 3.7 | LXR ag inactive | hcDAF12 ag 18
CC(=O)c1c(C)[nH]c(C(=O)OCC(=O)Nc2cc(Cl)ccc2[N+](=O)[O-])c1C	hcDAF-12 act 7.0 | LXR ag inactive | hcDAF12 ag inactive
Cc1nn(CC(=O)NCc2cc3ccccc3[nH]2)c(C)c1[N+](=O)[O-]	hcDAF-12 act 9.4 | LXR ag inactive | hcDAF12 ag inactive
O=C(/C=C/c1ccco1)Nc1sc2c(c1C(=O)O)CCC2	none
O=C(COC(=O)c1ccc([N+](=O)[O-])o1)Nc1ccc(F)cc1	none
CNc1cnn(-c2ccc(C)cc2)c(=O)c1Cl	hcDAF-12 act 8.1 | LXR ag inactive | hcDAF12 ag 9.1
